TSHR antagonist: antagonists of human thyroid stimulating hormone receptor; P16473; TSHR-expressing cells, TSH-stimulated cAMP HTRF, 2 h; hits give low values; activity change, negative = inhibition, % at 11.5 µM; 330,000 tested, 0.2% active;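 active = activity change below a set negative limit, meaning inhibition stronger than a set level, cut at about -70% in these data; inconclusive = activity change between two set negative limits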; also: % is scaled to controls: 0 for no effect and ±100 for the full control effect
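Competitive HTRF cAMP read-out (cryptate anti-cAMP antibody, cAMP-d2; 30 min, room temperature) in freshly harvested TSHR cells. Compounds added before TSH at EC80 (4nM final), followed by 2 hours' incubation at 37 deg C.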
Vif-APOBEC3F blk: blocks the Vif interaction with APOBEC3F | Potency, µM (doses to about 46.1 µM), for inactives: at the highest dose activity, negative = active | HeLa A3F-eYFP + Vif (tagged APOBEC3F with the HIV-1 protein that degrades it), YFP fluorescence increase | 390,000 tested, 0.2% active; also: potency is read from the fitted curve at half-maximal effect; % of control where 0% means no effect; nearly all actives have a fitted effect of over 65% in size
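Fluorescence increase (Ex 488/Em 500-530) after overnight compound treatment at 37 deg C flags inhibition of Vif-driven A3F-eYFP loss in stable HeLa A3F-eYFP/Vif cells seeded overnight beforehand.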
PLK1 PBD block: blocks phosphopeptide binding to human PLK1 polo-box domain; P53350; Plk1 PBD binding of FITC phosphopeptide, fluorescence polarization; Potency, µM, inactives show max response, negative = inhibition, actives largely listed as inhibitors; 360,000 tested, 2.8% active; also: potency is read from the fitted curve at half-maximal effect; series mostly up to about 57 µM; % is scaled to controls: 0 for no effect and ±100 for the full control effect; nearly all actives have a fitted effect of over 65% in size
Vif-APOBEC3G blk: inhibitors of Vif-APOBEC3G interaction. Q9HC16. HeLa A3G-eYFP + Vif (tagged APOBEC3G with the HIV-1 protein that degrades it), YFP fluorescence, overnight. Potency, µM (titrated, usually from 46.1 µM), for the others: top-dose activity, negative = active, actives largely listed as inhibitors. 410,000 tested, 0.076% active. AID 602310; also: potency is read from the fitted curve at half-maximal effect; % is scaled to controls: 0 for no effect and ±100 for the full control effect; nearly all actives have a fitted effect of over 60% in size
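HeLa cells stably expressing Vif and C-terminally eYFP-tagged A3G, seeded overnight at 37 deg C, then exposed to compound by pintool overnight at 37 deg C. Rise in yellow fluorescence (Ex 488/Em 500-530, Acumen) marks blocked Vif-driven A3G degradation.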
VDR inh: blocks the human vitamin D receptor. P11473. Potency, µM, for the others: max response, negative = inhibition, most hits filed as inhibitors. VDR-SRC2-3 peptide fluorescence polarization, 2 h. AID 504847. 400,000 tested, 0.93% active; also: potency is read from the fitted curve at half-maximal effect; % is scaled to controls: 0 for no effect and ±100 for the full control effect
Target sequence (P11473 whole entry, looked up): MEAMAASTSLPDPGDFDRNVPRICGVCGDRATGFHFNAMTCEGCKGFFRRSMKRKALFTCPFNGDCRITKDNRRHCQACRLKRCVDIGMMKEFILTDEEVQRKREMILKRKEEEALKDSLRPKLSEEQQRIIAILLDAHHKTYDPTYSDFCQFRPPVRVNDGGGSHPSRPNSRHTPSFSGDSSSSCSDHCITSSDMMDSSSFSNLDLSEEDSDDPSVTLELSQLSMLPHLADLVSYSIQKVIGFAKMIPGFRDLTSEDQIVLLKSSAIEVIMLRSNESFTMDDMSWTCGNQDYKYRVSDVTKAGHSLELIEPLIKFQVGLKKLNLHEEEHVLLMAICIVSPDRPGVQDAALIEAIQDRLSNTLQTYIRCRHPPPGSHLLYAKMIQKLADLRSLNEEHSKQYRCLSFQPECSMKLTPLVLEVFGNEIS
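FP read-out; VDR + SRC2-3 coactivator peptide; 23 nl compound by pintool; 2 h RT incubation; reagents held at 4 deg C, protected from light.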
Starred values were filed as active, the others as inactive. A selection: hits, their analogues and other compounds. The true share with any hit is near 3.1%. Unless noted, calls follow the shape of the dose curve; as a rule, active = well fitted curve in the direction sought with a large enough effect; inconclusive = small, poorly fitted or top-dose-only effect, or another doubt; inactive = no such curve, though single readings can be large; an effect the other way counts as inactive or inconclusive.

How did FC(F)(F)c1nnc2c(Sc3ccccc3)nc3ccc(Cl)cc3n12 do in these assays?
TSHR antagonist: 28.2; Vif-APOBEC3F blk: 1.4%; PLK1 PBD block: -0.7%; Vif-APOBEC3G blk: 1.9%; VDR inh: -4.0%

Results for COc1cc(N(C)C)ccc1C=c1c2ccccc2n2c1cc(-c1ccccc1)[n+]2C ?
Vif-APOBEC3F blk: inconclusive; PLK1 PBD block: inconclusive; Vif-APOBEC3G blk: 6.9%; VDR inh: 79.4µM*

How did Cc1nnc(NC(=O)CSc2nnc(CNC(=O)C34CC5CC(CC(C5)C3)C4)n2C2CCCCC2)s1 do in these assays?
TSHR antagonist: 1.7; Vif-APOBEC3F blk: -4.4%; PLK1 PBD block: -9.7%; Vif-APOBEC3G blk: -0.3%; VDR inh: -8.3%

Results for CCOc1ccccc1C=Nc1ccccc1C(=O)Nc1ccccc1 ?
TSHR antagonist: -10.3; Vif-APOBEC3F blk: -10.8%; PLK1 PBD block: -5.6%; Vif-APOBEC3G blk: -0.8%; VDR inh: 25.1µM*

How did CC[n+]1c(/C=C/N(C)c2ccccc2)oc2ccc(F)cc21 do in these assays?
TSHR antagonist: -6.7; Vif-APOBEC3F blk: inconclusive; PLK1 PBD block: inconclusive; Vif-APOBEC3G blk: 3.98µM*; VDR inh: inconclusive

How did CCN(CC)CCOc1nc(C)nc2c1oc1ccccc12 do in these assays?
TSHR antagonist: -4.9; Vif-APOBEC3F blk: 4.0%; PLK1 PBD block: 26.7µM*; Vif-APOBEC3G blk: -5.9%; VDR inh: -3.0%

How did COc1ccc(CN2CC[C@H]3C=CC[C@@H](C(=O)N4CCN(c5ccccc5)CC4)[C@H]3C2=O)cc1OC do in these assays?
Vif-APOBEC3G blk: -2.4%

How did COc1ccc(C(=O)COC(=O)Cn2nnc3ccccc32)cc1Br do in these assays?
TSHR antagonist: -3.3; Vif-APOBEC3F blk: -10.9%; PLK1 PBD block: -12.0%; Vif-APOBEC3G blk: -4.7%; VDR inh: -0.8%

What do the screens show for `COc1ccc(C2CC2/C(=N/O)c2ccccn2)cc1` (stereo not given)?
TSHR antagonist: 9.9; Vif-APOBEC3F blk: 0.0%; PLK1 PBD block: 3.3%; Vif-APOBEC3G blk: 2.5%; VDR inh: -5.8%

How did COc1ccccc1-c1cncnc1Nc1ccccc1 do in these assays?
VDR inh: 28.2µM*

What do the screens show for `CCC1CCCCC1`?
VDR inh: 9.7%

What do the screens show for `Cc1ccoc1C(=O)NCCCNC(=O)c1occc1C`?
TSHR antagonist: 52.5; PLK1 PBD block: 26.7µM*; Vif-APOBEC3G blk: -0.1%; VDR inh: inconclusive

Results for Cc1nc2ccccc2n1CC(=O)N/N=C\C=C\c1ccccc1 ?
TSHR antagonist: -80.7*; Vif-APOBEC3F blk: -0.4%; PLK1 PBD block: -6.7%; Vif-APOBEC3G blk: 1.6%; VDR inh: -0.5%

What do the screens show for `COc1cc(CNCCCSc2nnnn2C)cc(Br)c1OC`?
TSHR antagonist: 8.3; Vif-APOBEC3F blk: 4.7%; Vif-APOBEC3G blk: -1.1%; VDR inh: 3.3%

Results for COc1ccc(S(=O)(=O)NCCc2csc(-c3ccc(F)cc3)n2)cc1F ?
Vif-APOBEC3F blk: -6.7%; Vif-APOBEC3G blk: -11.6%; VDR inh: 10.2%

Results for O=C(CSc1nnc(-c2cccnc2)n1-c1ccc(F)cc1)NCc1ccc2c(c1)OCO2 ?
TSHR antagonist: 3.5; Vif-APOBEC3F blk: -4.2%; PLK1 PBD block: 11.9µM*; Vif-APOBEC3G blk: -5.1%; VDR inh: -5.1%

Results for O=c1[nH]c2ccccc2n2c(C(F)(F)F)nnc12 ?
TSHR antagonist: -4.7; Vif-APOBEC3F blk: 10µM*; PLK1 PBD block: -2.3%; Vif-APOBEC3G blk: -26.1%; VDR inh: -3.2%

What do the screens show for `Cc1cccc(NC(=S)N(Cc2ccc(Cl)cc2)Cc2ccc(C(=O)O)cc2)c1`?
TSHR antagonist: -4.0; Vif-APOBEC3F blk: 16.6%; PLK1 PBD block: -11.2%; Vif-APOBEC3G blk: -5.7%; VDR inh: -13.2%

What do the screens show for `Cc1ccc(S(=O)(=O)/N=S(/c2ccccc2)C(C)C)cc1` (stereo not given)?
TSHR antagonist: -5.0; Vif-APOBEC3F blk: -1.2%; PLK1 PBD block: 10.6µM*; Vif-APOBEC3G blk: -0.3%; VDR inh: -19.6%

What do the screens show for `Cc1ccc(S(=O)(=O)NNC(=O)C(=O)NNS(=O)(=O)c2ccc(C)cc2)cc1`?
TSHR antagonist: -13.6; Vif-APOBEC3F blk: 1.7%; PLK1 PBD block: -3.8%; Vif-APOBEC3G blk: -1.6%; VDR inh: -9.5%

Results for CCOc1ccc(-c2c(=O)n(OCC)c3ccccc3[n+]2[O-])cc1 ?
TSHR antagonist: -3.8; Vif-APOBEC3F blk: 0.6%; PLK1 PBD block: inconclusive; Vif-APOBEC3G blk: -6.6%; VDR inh: -1.8%

What do the screens show for `Cn1c(-c2ccc(C=O)s2)nc2c3ccccc3c3ccccc3c21`?
TSHR antagonist: 21.2; Vif-APOBEC3F blk: inconclusive; PLK1 PBD block: 26.7µM*; Vif-APOBEC3G blk: 1.4%; VDR inh: 1.1%

Results for CCOc1cc(/C=C2\CCCc3c2nc2ccccc2c3C(=O)O)ccc1OC ?
TSHR antagonist: -0.5; Vif-APOBEC3F blk: inconclusive; PLK1 PBD block: 2.99µM*; Vif-APOBEC3G blk: 10.7%; VDR inh: -22.3%

Results for CC12CCC=CC1C(c1ccc3ccccc3c1C=Cc1ccccc1)N(Cc1ccccc1)C2=O (stereo not given) ?
Vif-APOBEC3G blk: 0.0%; VDR inh: 4.0%

How did CCOC(=O)C1=C(C)NC2=C(C(=O)C(C(=O)OCC)C(c3ccco3)C2)C1c1ccccc1C (stereo not given) do in these assays?
Vif-APOBEC3G blk: -1.9%

Results for O=C(NC1CCCCC1)Oc1cc2oc(=O)sc2cc1Br ?
TSHR antagonist: 22.4; Vif-APOBEC3F blk: inconclusive; PLK1 PBD block: 2.12µM*; Vif-APOBEC3G blk: inconclusive; VDR inh: 44.7µM*

What do the screens show for `COCCCNCc1cc(C)n(-c2cc(S(=O)(=O)N3CCOCC3)ccc2N2CCCC2)c1C`?
Vif-APOBEC3F blk: 2.6%; PLK1 PBD block: -14.3%; Vif-APOBEC3G blk: -0.1%; VDR inh: -24.8%

How did CCOc1ccc(OCCSc2nc(C)cc(=O)[nH]2)cc1 do in these assays?
TSHR antagonist: 12.6; Vif-APOBEC3F blk: -8.5%; PLK1 PBD block: 3.36µM*; Vif-APOBEC3G blk: -3.1%; VDR inh: -25.2%

How did CCN(CC)S(=O)(=O)c1ccc(C)c(NC(=S)N2CCN(C/C=C/c3ccccc3)CC2)c1 do in these assays?
TSHR antagonist: -14.3; Vif-APOBEC3F blk: 1.2%; PLK1 PBD block: -26.6%; Vif-APOBEC3G blk: 4.4%; VDR inh: inconclusive

How did Cc1ccc(NC(=O)c2ccco2)cc1C do in these assays?
TSHR antagonist: 13.2; Vif-APOBEC3F blk: 4.2%; PLK1 PBD block: 21.2µM*; Vif-APOBEC3G blk: -2.0%; VDR inh: 10.8%

What do the screens show for `COc1cc(C(=S)N2CCCC2)cc(Cl)c1OCC(=O)Nc1ccc(C)cc1C`?
TSHR antagonist: -1.6; Vif-APOBEC3F blk: 10.9%; PLK1 PBD block: 8.44µM*; Vif-APOBEC3G blk: 2.1%; VDR inh: inconclusive

Screening data deposited in PubChem by National Center for Advancing Translational Sciences (NCATS).
